High-throughput results deposited in PubChem BioAssay by National Center for Advancing Translational Sciences (NCATS).
Vif-A3F inh: Vif-A3F binding inhibition; HeLa A3F-eYFP + Vif (tagged APOBEC3F with the HIV-1 protein that degrades it), YFP fluorescence increase; Potency, µM (doses to about 46.1 µM), inactives show top-dose activity, negative = active; AID 602313; hit rate 0.2% among 390,000; also: potency is read from the fitted curve at half-maximal effect; % of control where 0% means no effect; nearly all actives have a fitted effect of over 65% in size
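HeLa cells stably expressing Vif plus C-terminally eYFP-tagged A3F were seeded, incubated overnight at 37 deg C, dosed with compound, incubated overnight again at 37 deg C. Yellow fluorescence (Ex 488/Em 500-530) reported blocked Vif-mediated A3F-eYFP degradation.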
SW480 rerep: induces DNA re-replication in SW480 colon adenocarcinoma cells; Potency, µM (titrated, usually from 46.1 µM), for the others: at the top dose re-replication activation, hits mostly activators; hit rate 1.8% among 340,000; SW480 DNA re-replication, Hoechst DNA content imaging, 48 h; also: potency is read from the fitted curve at half-maximal effect; % of control where 0% means no effect; nearly all actives have a fitted effect of over 55% in size
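DNA re-replication was detected as more nuclei of elevated Hoechst intensity after 48 hr exposure to compound (23 nL pinned per well of 250 cells).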
Vif-A3G inh: blocks the Vif interaction with human APOBEC3G. Q9HC16. HeLa A3G-eYFP + Vif (tagged APOBEC3G with the HIV-1 protein that degrades it), YFP fluorescence, overnight. Potency, µM (highest dose often 46.1 µM), without a hit: at the highest dose activity, negative = active, hits mostly inhibitors. hit rate 0.076% among 410,000. AID 602310; also: potency is read from the fitted curve at half-maximal effect; % is scaled to controls: 0 for no effect and ±100 for the full control effect; nearly all actives have a fitted effect of over 60% in size
Target sequence (Q9HC16 whole entry, looked up): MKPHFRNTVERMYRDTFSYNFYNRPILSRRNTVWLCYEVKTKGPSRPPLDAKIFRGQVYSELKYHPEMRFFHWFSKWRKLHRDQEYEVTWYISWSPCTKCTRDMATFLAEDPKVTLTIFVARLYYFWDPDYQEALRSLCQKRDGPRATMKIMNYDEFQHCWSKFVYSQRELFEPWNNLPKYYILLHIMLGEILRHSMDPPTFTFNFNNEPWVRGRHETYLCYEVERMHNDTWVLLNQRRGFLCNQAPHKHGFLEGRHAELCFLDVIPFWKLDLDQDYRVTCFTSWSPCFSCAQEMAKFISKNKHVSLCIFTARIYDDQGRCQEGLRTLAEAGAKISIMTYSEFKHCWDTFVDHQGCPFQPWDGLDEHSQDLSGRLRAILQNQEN
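HeLa cells stably expressing Vif and C-terminally eYFP-tagged A3G, seeded overnight at 37 deg C, then exposed to compound by pintool overnight at 37 deg C. Rise in yellow fluorescence (Ex 488/Em 500-530, Acumen) marks blocked Vif-driven A3G degradation.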
MCF10A rereplic: inducers of DNA re-replication in MCF 10A breast cells | MCF 10A DNA re-replication, Hoechst nuclear intensity, 48 h | Potency, µM (titrated, usually from 46.1 µM), for the others: at the highest dose activity, positive = re-replication, actives largely listed as activators | hit rate 2.9% among 350,000; also: potency is read from the fitted curve at half-maximal effect; % of control where 0% means no effect; nearly all actives have a fitted effect of over 50% in size
Giardia killer: Giardia lamblia killing; AID 540267; hit rate 0.15% among 340,000; activity change, % at 7.66 µM, hits read low; Giardia lamblia trophozoite viability; in the data active = activity change below about -80%; inconclusive = between about -30% and that limit;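 also: parasites exposed to compound for two days anaerobically before the ATP read; % is scaled to controls: 0 for no effect and ±100 for the full control effect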
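Luminescence from cellular ATP indicates surviving trophozoites (100 cells/well) following 48 hrs anaerobic compound treatment at 37 deg C; signal develops 15-30 min at room temperature.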
IL-1B inflam inh: blocks inflammasome-driven IL-1 beta release; THP-1 LPS/ATP IL-1B secretion, AlphaLISA, 16 h; stronger effect = lower value; activity change, % at 57.5 µM; hit rate 4.7% among 360,000; AID 743279; in the data active = activity change below about -50%; inconclusive = mostly about -30% to -49%; also: % is scaled to controls: 0 for no effect and ±100 for the full control effect
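Secreted IL-1B measured by AlphaLISA bead assay after 16 h compound exposure of THP-1 cells; compounds (final up to 57.5 uM) added 1 h before LPS (250 ng/mL) and ATP (1.25 mM) stimulation; lower signal means less secretion.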
* hit, by the source's call. In the library only some 6.9% were active in any assay of this set; here they are far more common. Unless noted, calls follow the shape of the dose curve; as a rule, active = well fitted curve in the direction sought with a large enough effect; inconclusive = small, poorly fitted or top-dose-only effect, or another doubt; inactive = no such curve, though single readings can be large; an effect the other way counts as inactive or inconclusive.

COc1ccc(-c2csc(NC(=O)c3ccccc3NS(=O)(=O)c3ccc(F)c(F)c3)n2)cc1 was read as Vif-A3F inh 4%, SW480 rerep inconclusive, Vif-A3G inh -7%, MCF10A rereplic 13µM*, Giardia killer -22 and IL-1B inflam inh -68*.
Screening CCN(CC)CCOc1nnc(-c2ccc(C)cc2)c2ccccc12 returned Vif-A3F inh 4%, SW480 rerep -1%, Vif-A3G inh 0%, MCF10A rereplic inconclusive, Giardia killer 6 and IL-1B inflam inh -57*.
For Cc1cc(C)c(C#N)c(SCCS(=O)(=O)c2ccc(Cl)cc2)n1 the results were Vif-A3F inh 10%, SW480 rerep 9%, Vif-A3G inh -4%, MCF10A rereplic 2%, Giardia killer 19 and IL-1B inflam inh -76*.
For Oc1ccccc1C1C=C(c2ccc3c(c2)OCO3)NC(c2ccc(Br)cc2)N1 (centres undefined) the results were Vif-A3G inh -19% and Giardia killer -9.
CCOc1ccc(Nc2ncnc3c2cnn3Cc2ccccc2)cc1 was read as Vif-A3F inh -3%, SW480 rerep -6%, Vif-A3G inh 0%, MCF10A rereplic 5%, Giardia killer -6 and IL-1B inflam inh -15.
`O=Nc1c(O)n(Cc2cccc(C(F)(F)F)c2)c2ccccc12` gave Vif-A3F inh 6%, SW480 rerep 8%, Vif-A3G inh -4%, MCF10A rereplic -3%, Giardia killer -15 and IL-1B inflam inh -246*.
Screening CC1=C(C(=O)N(C(C)C)C(C)C)CC(CC(=O)NCCCCc2ccccc2)C(=O)N1Cc1ccc(F)cc1 (centres undefined) returned Vif-A3G inh -7% and IL-1B inflam inh -56*.
Screening CC(=O)c1sc2c(c1C)c(=O)n(-c1ccc(Cl)cc1)c(=O)n2Cc1ccc(Cl)cc1 returned Vif-A3F inh 5% and Vif-A3G inh 1%.
CC(=O)Nc1cccc(NC(=O)CSc2ccc(-c3ccccn3)nn2)c1 was read as Vif-A3F inh 1%, SW480 rerep inconclusive, Vif-A3G inh -22%, MCF10A rereplic inconclusive, Giardia killer -2 and IL-1B inflam inh 115.
Screening CCCC(=O)Nc1nnc(S(=O)(=O)N(C)Cc2ccc(Cl)cc2)s1 returned Vif-A3F inh -5% and Vif-A3G inh 1%.
Screening O=S(=O)(Nc1nc2ccccc2nc1Nc1ccc2c(c1)OCCO2)c1cccs1 returned Vif-A3F inh 11µM*, SW480 rerep -5%, Vif-A3G inh -16%, MCF10A rereplic 12%, Giardia killer -14 and IL-1B inflam inh -16.
Screening CC(O)CN1C(=O)C(CC(=O)Nc2ccc(Cl)cc2)SC1=Nc1ccccc1 (centres undefined) returned Vif-A3F inh 1%, SW480 rerep 4%, Vif-A3G inh -8%, MCF10A rereplic inconclusive, Giardia killer 10 and IL-1B inflam inh -56*.
Screening COCCN=C1NN=C(c2ccc(NC(C)=O)cc2)CS1 returned Vif-A3F inh 10%, SW480 rerep inconclusive, Vif-A3G inh 0%, MCF10A rereplic -7%, Giardia killer 9 and IL-1B inflam inh 54.
COc1ccc(C(=O)/C=C/Nc2ccccn2)c(OC)c1 was read as Vif-A3F inh 10%, SW480 rerep -13%, Vif-A3G inh 2%, MCF10A rereplic 11%, Giardia killer 13 and IL-1B inflam inh -63*.
Screening COc1ccc(S(=O)(=O)N(C)C)cc1NC(=O)C1CCN(c2ncnc3sc(C)c(C)c23)CC1 returned Vif-A3F inh -1%, SW480 rerep -1%, Vif-A3G inh 6%, MCF10A rereplic 21%, Giardia killer -12 and IL-1B inflam inh -15.
`Cc1cc(C)nc(NC(N)=NCCc2ccccc2)n1` gave Vif-A3F inh -1%, SW480 rerep 16µM*, Vif-A3G inh -5%, MCF10A rereplic 18µM*, Giardia killer 4 and IL-1B inflam inh -95*.
`CC1CCN2c3cc(Cl)ccc3CC3(C(=O)OC(C)(C)OC3=O)C2C1` (centres undefined) gave Vif-A3G inh 1% and Giardia killer 0.
For O=C(NCC1CCN(c2ccc(S(=O)(=O)N3CCOCC3)cc2)CC1)c1ccc(Cl)cc1 the results were Vif-A3F inh 5%, SW480 rerep -2%, Vif-A3G inh 2%, MCF10A rereplic 6%, Giardia killer -3 and IL-1B inflam inh -75*.
Cc1nc(N2CCN(c3ccccn3)CC2)c2c(C)c(C(=O)Nc3c(C)cc(Br)cc3C)sc2n1 was read as Vif-A3F inh 7%, SW480 rerep inconclusive, Vif-A3G inh 0%, MCF10A rereplic 10%, Giardia killer 6 and IL-1B inflam inh inconclusive.
For Cc1cc2cc3c(=O)[nH]c(=O)nc-3n(CC(O)C(O)C(O)CO)c2cc1C (centres undefined) the results were Vif-A3F inh -1%, SW480 rerep 21µM*, Vif-A3G inh 2%, MCF10A rereplic inconclusive, Giardia killer 10 and IL-1B inflam inh 23.
Screening Cc1ccccc1Cn1c2ccccc2c2cnn(CC(=O)NCCc3ccccc3)c(=O)c21 returned Vif-A3F inh 0% and Vif-A3G inh -1%.
O=C(Nc1ccccc1F)c1nc(SCc2ccccc2F)ncc1Cl was read as Vif-A3F inh 0% and Vif-A3G inh -1%.
Screening Cn1ccnc1/C(=N\NC(=O)c1ccccc1)c1cccc([N+](=O)[O-])c1 returned Vif-A3F inh 2%, SW480 rerep 5%, Vif-A3G inh -3%, MCF10A rereplic -1%, Giardia killer -16 and IL-1B inflam inh -51*.
`CC1CN(CCOCCSc2ccc(Cl)cc2)CC(C)O1` (centres undefined) gave Vif-A3F inh 0%, SW480 rerep -2%, Vif-A3G inh 4%, MCF10A rereplic 3%, Giardia killer inconclusive and IL-1B inflam inh 0.
For CCC(C)NC(=O)c1ccc2nc(CCc3ccccc3)oc2c1 (centres undefined) the results were Vif-A3F inh 3% and Vif-A3G inh 1%.
`CC1CCN(S(=O)(=O)c2ccc3c(c2)CCN3)CC1` gave Vif-A3F inh -5% and Vif-A3G inh 9%.
For CC(=O)N1CCc2nc3sc(C(=O)c4ccc(F)cc4)c(N)c3c(C(F)(F)F)c2C1 the results were Vif-A3F inh 13µM* and Vif-A3G inh inconclusive.
`Cc1cccc(C(=O)Nc2nc3nc(-c4ccccc4)cc(=O)n3[nH]2)c1` gave Vif-A3F inh -6% and Vif-A3G inh 4%.
